In the supplement of paper PMC4022240:
± gives the standard deviation.

How the values were obtained:
Experiment in all cases: peptide microarray binding signal (635 nm), min-max normalized on array (fraction of array maximum); higher = stronger binding
Details in all cases: peptide region: H2B 17-29
[1] = target: T1, HaloTag-ATRX ADD domain (163-292)
T1 chain: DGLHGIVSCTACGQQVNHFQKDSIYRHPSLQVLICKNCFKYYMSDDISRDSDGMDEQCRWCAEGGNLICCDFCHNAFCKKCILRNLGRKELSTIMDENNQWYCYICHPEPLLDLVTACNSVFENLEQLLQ
Procedure: (§1)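 Histone 13-mer peptides were synthesized as cellulose conjugates with a C-terminal 20-atom PEG linker and printed in triplicate on nitrocellulose. The sequence given is the unmodified backbone; PTMs (Kme1/2/3, Kac, Sph/Tph, Rme/Rme2a/Rme2s, Rcit) are listed in the label and the 'peptide modifications' condition. Slides were probed at 4 °C for 1 h with biotin-labelled (HQ)5-HaloTag reader fusions (ATRX-ADD, ING2-PHD) then streptavidin-Alexa647, or with rabbit histone antibodies then anti-rabbit Alexa647. The mean 635 nm signal of the triplicate spots was scaled 0-1 between the lowest and highest values on each array.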

[2] = target: HaloTag-ING2 PHD (mouse Ing2 200-280)
Procedure: as §1

[3] = target: anti-H3K4me3 antibody ab8580
Procedure: as §1

[4] = target: anti-H3K9me3 antibody ab8898
Procedure: as §1

[5] = peptide modifications: H2BK23ac H2BK24ac H2BK28ac, binder concentration: 1:2,000 dilution
[6] = peptide modifications: H2BK23ac H2BK24ac H2BK28ac, binder concentration: 1:10,000 dilution
[7] = peptide modifications: H2BK20ac H2BK23ac H2BK24ac H2BK27ac H2BK28ac, binder concentration: 1:2,000 dilution
[8] = peptide modifications: H2BK20ac H2BK23ac H2BK24ac H2BK27ac H2BK28ac, binder concentration: 1:10,000 dilution
[9] = peptide modifications: H2BK20ac H2BK24ac H2BK27ac H2BK28ac, binder concentration: 1:2,000 dilution
[10] = peptide modifications: H2BK20ac H2BK24ac H2BK27ac H2BK28ac, binder concentration: 1:10,000 dilution
[11] = peptide modifications: H2BK20ac H2BK23ac, binder concentration: 1:2,000 dilution
[12] = peptide modifications: H2BK20ac H2BK23ac, binder concentration: 1:10,000 dilution
[13] = peptide modifications: H2BK20ac H2BK27ac, binder concentration: 1:2,000 dilution
[14] = peptide modifications: H2BK20ac H2BK27ac, binder concentration: 1:10,000 dilution
[15] = peptide modifications: H2BK20ac H2BK27ac H2BK28ac, binder concentration: 1:2,000 dilution
[16] = peptide modifications: H2BK20ac H2BK27ac H2BK28ac, binder concentration: 1:10,000 dilution
[17] = peptide modifications: H2BK20ac H2BK28ac, binder concentration: 1:2,000 dilution
[18] = peptide modifications: H2BK20ac H2BK28ac, binder concentration: 1:10,000 dilution
[19] = peptide modifications: H2BK20ac H2BK23ac H2BK24ac H2BK27ac, binder concentration: 1:2,000 dilution
[20] = peptide modifications: H2BK20ac H2BK23ac H2BK24ac H2BK27ac, binder concentration: 1:10,000 dilution
[21] = peptide modifications: H2BK20ac H2BK23ac H2BK28ac, binder concentration: 1:2,000 dilution
[22] = peptide modifications: H2BK20ac H2BK23ac H2BK28ac, binder concentration: 1:10,000 dilution
[23] = peptide modifications: H2BK20ac H2BK23ac H2BK27ac, binder concentration: 1:2,000 dilution
[24] = peptide modifications: H2BK20ac H2BK23ac H2BK27ac, binder concentration: 1:10,000 dilution

## AVTKAQKKDGKKR [H2B 17-29 A V T K A Q Kac Kac D G K Kac R]
[1]; peptide modifications: H2BK23ac H2BK24ac H2BK28ac, binder concentration: 50 nM
  peptide microarray binding signal: 0.0036 ± 3.9e-05
[1]; peptide modifications: H2BK23ac H2BK24ac H2BK28ac, binder concentration: 500 nM
  peptide microarray binding signal: 0.00652 ± 0.00023
[2]; peptide modifications: H2BK23ac H2BK24ac H2BK28ac, binder concentration: 10 nM
  peptide microarray binding signal: 0.00561 ± 8.2e-05
[2]; peptide modifications: H2BK23ac H2BK24ac H2BK28ac, binder concentration: 100 nM
  peptide microarray binding signal: 0.00822 ± 0.00014
[3]; [5]
  peptide microarray binding signal: 0.00143 ± 0.00012
[3]; [6]
  peptide microarray binding signal: 0.00217 ± 0.00011
[4]; [5]
  peptide microarray binding signal: 0.000544 ± 2.3e-05
[4]; [6]
  peptide microarray binding signal: 0.00098 ± 1.7e-05

## AVTKAQKKDGKKR [H2B 17-29 A V T Kac A Q Kac Kac D G Kac Kac R]
[1]; peptide modifications: H2BK20ac H2BK23ac H2BK24ac H2BK27ac H2BK28ac, binder concentration: 50 nM
  peptide microarray binding signal: 0.00442 ± 0.00034
[1]; peptide modifications: H2BK20ac H2BK23ac H2BK24ac H2BK27ac H2BK28ac, binder concentration: 500 nM
  peptide microarray binding signal: 0.01 ± 0.0008
[2]; peptide modifications: H2BK20ac H2BK23ac H2BK24ac H2BK27ac H2BK28ac, binder concentration: 10 nM
  peptide microarray binding signal: 0.00871 ± 0.00071
[2]; peptide modifications: H2BK20ac H2BK23ac H2BK24ac H2BK27ac H2BK28ac, binder concentration: 100 nM
  peptide microarray binding signal: 0.0154 ± 0.0025
[3]; [7]
  peptide microarray binding signal: 0.00208 ± 0.00036
[3]; [8]
  peptide microarray binding signal: 0.00257 ± 0.0004
[4]; [7]
  peptide microarray binding signal: 0.000936 ± 3.8e-05
[4]; [8]
  peptide microarray binding signal: 0.00236 ± 0.00011

## AVTKAQKKDGKKR [H2B 17-29 A V T Kac A Q K Kac D G Kac Kac R]
[1]; peptide modifications: H2BK20ac H2BK24ac H2BK27ac H2BK28ac, binder concentration: 50 nM
  peptide microarray binding signal: 0.00276 ± 5.2e-05
[1]; peptide modifications: H2BK20ac H2BK24ac H2BK27ac H2BK28ac, binder concentration: 500 nM
  peptide microarray binding signal: 0.00419 ± 0.00026
[2]; peptide modifications: H2BK20ac H2BK24ac H2BK27ac H2BK28ac, binder concentration: 10 nM
  peptide microarray binding signal: 0.00436 ± 0.00021
[2]; peptide modifications: H2BK20ac H2BK24ac H2BK27ac H2BK28ac, binder concentration: 100 nM
  peptide microarray binding signal: 0.00489 ± 0.00035
[3]; [9]
  peptide microarray binding signal: 0.000472 ± 1.7e-05
[3]; [10]
  peptide microarray binding signal: 0.000856 ± 8.9e-06
[4]; [9]
  peptide microarray binding signal: 0.000468 ± 1.8e-05
[4]; [10]
  peptide microarray binding signal: 0.000692 ± 7.3e-06

## AVTKAQKKDGKKR [H2B 17-29 A V T Kac A Q Kac K D G K K R]
[1]; peptide modifications: H2BK20ac H2BK23ac, binder concentration: 50 nM
  peptide microarray binding signal: 0.00492 ± 0.00049
[1]; peptide modifications: H2BK20ac H2BK23ac, binder concentration: 500 nM
  peptide microarray binding signal: 0.002 ± 0.0004
[2]; peptide modifications: H2BK20ac H2BK23ac, binder concentration: 10 nM
  peptide microarray binding signal: 0.00477 ± 0.00013
[2]; peptide modifications: H2BK20ac H2BK23ac, binder concentration: 100 nM
  peptide microarray binding signal: 0.00333 ± 0.00048
[3]; [11]
  peptide microarray binding signal: 0.000321 ± 3.2e-05
[3]; [12]
  peptide microarray binding signal: 0.00097 ± 7e-05
[4]; [11]
  peptide microarray binding signal: 0.000408 ± 6.9e-06
[4]; [12]
  peptide microarray binding signal: 0.000634 ± 1.2e-05

## AVTKAQKKDGKKR [H2B 17-29 A V T Kac A Q K K D G Kac K R]
[1]; peptide modifications: H2BK20ac H2BK27ac, binder concentration: 50 nM
  peptide microarray binding signal: 0.00332 ± 9.9e-05
[1]; peptide modifications: H2BK20ac H2BK27ac, binder concentration: 500 nM
  peptide microarray binding signal: 0.00976 ± 0.00025
[2]; peptide modifications: H2BK20ac H2BK27ac, binder concentration: 10 nM
  peptide microarray binding signal: 0.00573 ± 0.0013
[2]; peptide modifications: H2BK20ac H2BK27ac, binder concentration: 100 nM
  peptide microarray binding signal: 0.00397 ± 0.00018
[3]; [13]
  peptide microarray binding signal: 0.00349 ± 0.00028
[3]; [14]
  peptide microarray binding signal: 0.000856 ± 8.9e-06
[4]; [13]
  peptide microarray binding signal: 0.000755 ± 1.7e-05
[4]; [14]
  peptide microarray binding signal: 0.000461 ± 8.7e-06

## AVTKAQKKDGKKR [H2B 17-29 A V T Kac A Q K K D G Kac Kac R]
[1]; peptide modifications: H2BK20ac H2BK27ac H2BK28ac, binder concentration: 50 nM
  peptide microarray binding signal: 0.00398 ± 4.1e-05
[1]; peptide modifications: H2BK20ac H2BK27ac H2BK28ac, binder concentration: 500 nM
  peptide microarray binding signal: 0.00567 ± 0.00013
[2]; peptide modifications: H2BK20ac H2BK27ac H2BK28ac, binder concentration: 10 nM
  peptide microarray binding signal: 0.003819 ± 3.5e-05
[2]; peptide modifications: H2BK20ac H2BK27ac H2BK28ac, binder concentration: 100 nM
  peptide microarray binding signal: 0.00404 ± 0.00021
[3]; [15]
  peptide microarray binding signal: 0.000812 ± 0.00014
[3]; [16]
  peptide microarray binding signal: 0.00114 ± 1.2e-05
[4]; [15]
  peptide microarray binding signal: 0.0005135 ± 4.8e-06
[4]; [16]
  peptide microarray binding signal: 0.00075 ± 7.9e-06

## AVTKAQKKDGKKR [H2B 17-29 A V T Kac A Q K K D G K Kac R]
[1]; peptide modifications: H2BK20ac H2BK28ac, binder concentration: 50 nM
  peptide microarray binding signal: 0.00245 ± 3.9e-05
[1]; peptide modifications: H2BK20ac H2BK28ac, binder concentration: 500 nM
  peptide microarray binding signal: 0.00848 ± 0.00061
[2]; peptide modifications: H2BK20ac H2BK28ac, binder concentration: 10 nM
  peptide microarray binding signal: 0.00328 ± 6.2e-05
[2]; peptide modifications: H2BK20ac H2BK28ac, binder concentration: 100 nM
  peptide microarray binding signal: 0.00446 ± 0.00022
[3]; [17]
  peptide microarray binding signal: 0.00126 ± 0.00023
[3]; [18]
  peptide microarray binding signal: 0.000799 ± 8.3e-06
[4]; [17]
  peptide microarray binding signal: 0.000393 ± 7.7e-06
[4]; [18]
  peptide microarray binding signal: 0.000461

## AVTKAQKKDGKKR [H2B 17-29 A V T Kac A Q Kac Kac D G Kac K R]
[1]; peptide modifications: H2BK20ac H2BK23ac H2BK24ac H2BK27ac, binder concentration: 50 nM
  peptide microarray binding signal: 0.00357 ± 0.00035
[1]; peptide modifications: H2BK20ac H2BK23ac H2BK24ac H2BK27ac, binder concentration: 500 nM
  peptide microarray binding signal: 0.00643 ± 0.00011
[2]; peptide modifications: H2BK20ac H2BK23ac H2BK24ac H2BK27ac, binder concentration: 10 nM
  peptide microarray binding signal: 0.00579 ± 0.00026
[2]; peptide modifications: H2BK20ac H2BK23ac H2BK24ac H2BK27ac, binder concentration: 100 nM
  peptide microarray binding signal: 0.00702 ± 0.00069
[3]; [19]
  peptide microarray binding signal: 0.00136 ± 0.0002
[3]; [20]
  peptide microarray binding signal: 0.00131 ± 2.6e-05
[4]; [19]
  peptide microarray binding signal: 0.000982 ± 0.00011
[4]; [20]
  peptide microarray binding signal: 0.0011 ± 2.2e-05

## AVTKAQKKDGKKR [H2B 17-29 A V T Kac A Q Kac K D G K Kac R]
[1]; peptide modifications: H2BK20ac H2BK23ac H2BK28ac, binder concentration: 50 nM
  peptide microarray binding signal: 0.00429 ± 0.00027
[1]; peptide modifications: H2BK20ac H2BK23ac H2BK28ac, binder concentration: 500 nM
  peptide microarray binding signal: 0.00667 ± 0.00058
[2]; peptide modifications: H2BK20ac H2BK23ac H2BK28ac, binder concentration: 10 nM
  peptide microarray binding signal: 0.0115 ± 0.00023
[2]; peptide modifications: H2BK20ac H2BK23ac H2BK28ac, binder concentration: 100 nM
  peptide microarray binding signal: 0.0129 ± 0.0013
[3]; [21]
  peptide microarray binding signal: 0.00221 ± 0.00083
[3]; [22]
  peptide microarray binding signal: 0.00097 ± 9.9e-06
[4]; [21]
  peptide microarray binding signal: 0.000634 ± 2e-05
[4]; [22]
  peptide microarray binding signal: 0.00104 ± 4.3e-05

## AVTKAQKKDGKKR [H2B 17-29 A V T Kac A Q Kac K D G Kac K R]
[1]; peptide modifications: H2BK20ac H2BK23ac H2BK27ac, binder concentration: 50 nM
  peptide microarray binding signal: 0.00646 ± 0.00075
[1]; peptide modifications: H2BK20ac H2BK23ac H2BK27ac, binder concentration: 500 nM
  peptide microarray binding signal: 0.00214 ± 0.00028
[2]; peptide modifications: H2BK20ac H2BK23ac H2BK27ac, binder concentration: 10 nM
  peptide microarray binding signal: 0.00585 ± 0.00024
[2]; peptide modifications: H2BK20ac H2BK23ac H2BK27ac, binder concentration: 100 nM
  peptide microarray binding signal: 0.000992 ± 4.7e-05
[3]; [23]
  peptide microarray binding signal: 0.000189 ± 5.4e-06
[3]; [24]
  peptide microarray binding signal: 0.0016 ± 0.00014
[4]; [23]
  peptide microarray binding signal: 0.000664 ± 5.2e-05
[4]; [24]
  peptide microarray binding signal: 0.001211 ± 1.2e-05
